Source: PubChem BioAssay (National Center for Advancing Translational Sciences (NCATS))
Pf growth 96h – Primary qHTS for delayed death inhibitors of the malarial parasite plastid, 96 hour incubation | AID 504834, 2011 | P. falciparum luciferase reporter growth, 96 h | Potency, µM (series often up to 28.7 µM), without a hit: top-dose activity change, negative = inhibition, hits mostly inhibitors | 320,000 compounds, 6.9% hits; further: potency means the concentration at half of the fitted maximal effect
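Readout is luminescence from an integrated firefly luciferase in P. falciparum. Red cells, 2% hematocrit and 0.05% parasitemia final, were cultured with compound through two parasite generations (96 hours) at 37 C, 5% CO2.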
Pf growth 48h – Primary qHTS for delayed death inhibitors of the malarial parasite plastid, 48 hour incubation; 310,000 compounds, 5.9% hits; P. falciparum luciferase growth in erythrocytes, 48 h; AID 504832, 2011; Potency, µM (titrated, usually from 28.7 µM), for inactives: at the highest dose activity change, negative = inhibition, hits mostly inhibitors; further: potency means the concentration at half of the fitted maximal effect
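Read-out is firefly luciferase luminescence from an integrated reporter in P. falciparum, so falling signal marks reduced parasite growth. Infected erythrocytes were at 2% hematocrit and 0.1% parasitemia (final) in Albumax-supplemented RPMI 1640.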
Giardia FBPA inh – qHTS Assay for Inhibitors of Fructose-1,6-bisphosphate Aldolase from Giardia Lamblia; 290,000 compounds, 0.71% hits; purified Giardia FBPA; A8B2U2; Potency, µM (doses to about 59.6 µM), for the others: at the highest dose activity, negative = inhibition, usual class: inhibitors; further: potency means the concentration at half of the fitted maximal effect; nearly all actives have a fitted effect of over 55% in size
Target sequence (A8B2U2 whole entry, looked up): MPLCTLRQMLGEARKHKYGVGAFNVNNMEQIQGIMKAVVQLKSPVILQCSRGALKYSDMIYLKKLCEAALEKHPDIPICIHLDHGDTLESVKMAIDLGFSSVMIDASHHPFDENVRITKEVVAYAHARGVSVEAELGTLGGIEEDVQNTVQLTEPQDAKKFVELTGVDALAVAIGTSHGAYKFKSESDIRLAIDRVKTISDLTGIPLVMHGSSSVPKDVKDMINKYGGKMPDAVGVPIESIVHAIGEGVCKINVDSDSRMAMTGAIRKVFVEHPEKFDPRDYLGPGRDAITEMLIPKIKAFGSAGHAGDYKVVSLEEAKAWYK
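40 nM FBPA preincubated 10 min at RT with compound (up to 57.5 uM final), then substrate plus GAPDH/TPI/NAD/arsenate coupling and diaphorase/resazurin added. Fluorescence read after 20 min at RT, 525/598 nm.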
HCMV inh – qHTS Assay for inhibitors of the human cytomegalovirus (HCMV); 410,000 compounds, 4.5% hits; HFF cells, HCMV-luciferase reporter, 72 h; stronger effect = lower value; activity change, negative = inhibition, % at 57.5 µM; in the data active means activity change below about -60%; inconclusive means no clear call, values can overlap the other calls; inactive means above about -39%
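Two compound doses tested in HFFs infected with HCMV-luciferase, MOI 1 PFU/cell, 72 h at 37C. Lysate luminescence read with OneGlo; data normalized against buffer-only and 10uM Salinomycin inhibitor controls.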
Sm TGR inh – qHTS Assay for the Inhibitors of Schistosoma Mansoni Peroxiredoxins; Schistosoma mansoni thioredoxin glutathione reductase (TGR), Q962Y6; purified TGR, DTNB reduction, TNB absorbance 405 nm; Potency, µM (top dose mostly 114 µM), for the others: top-dose activity change, negative = inhibition, hits mostly inhibitors; 360,000 compounds, 3% hits; further: potency means the concentration at half of the fitted maximal effect; nearly all actives have a fitted effect of over 60% in size
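Kinetic colorimetric format: TGR-catalysed, NADPH-driven DTNB reduction monitored via TNB absorbance. Enzyme dispensed at 20 nM; compound exposure 15 min at room temperature before reaction start.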
* = called active by the depositor; u = inconclusive; x = not tested or not shown. Rows were chosen to be rich in hits. Some 14% of all compounds tested hit in one or more screens of this group. Unless noted, the call rests on the fitted dose curve; in most records, active means well fitted curve in the direction sought with a large enough effect; inconclusive means small, poorly fitted or top-dose-only effect, or another doubt; inactive means no such curve, though single readings can be large; an effect the other way counts as inactive or inconclusive. On the % scale 0 is the no-effect control and ±100 the full control effect.

SMILES | Pf growth 96h | Pf growth 48h | Giardia FBPA inh | HCMV inh | Sm TGR inh
COc1ccc(N2C(=O)CC(NCC#N)C2=O)cc1 (centres undefined) | 334.7% | -1.3% | -0.1% | 31.1 | 14.1µM*
CC(C)CNC(=O)N1[C@H](c2cccs2)[C@@H](C)C(=O)[C@@H](C)[C@@H]1c1cccs1 | x | x | x | -4.9 | 7.7%
COc1ccccc1OCCCCCCN1CCOCC1 | 36.5% | u | u | -84.2* | 2.0%
COc1ccc(/C=c2/sc3n(c2=O)C(c2ccccc2OC)C2=C(N=3)c3ccccc3CC2)cc1O (centres undefined) | 2.33µM* | 2.08µM* | -13.9% | -63.8* | -12.8%
CCOC(=O)[C@H]1[C@H]2COc3ccc(OC)cc3[C@@H]2N2C(=O)CN(Cc3ccccc3)C(=O)[C@@]12C | u | 10.4µM* | x | -30.3 | -6.6%
Cc1ccc(N(C)C(=O)Cn2cnc3onc(-c4ccc(F)cc4)c3c2=O)cc1C | x | x | x | 3.5 | -0.6%
CSc1cccc(NC(=O)/C=C/c2ccco2)c1 | 55.3% | 141.8% | -13.1% | -11.3 | 1.12µM*
COc1cc(C(=S)N2CCOCC2)cc(OC)c1OS(=O)(=O)c1ccc(Cl)cc1 | 10.4µM* | u | -3.4% | 43.6 | 2.8%
CCCNC(=O)c1nnc2n1CCN(C(=O)c1ccc3sccc3c1)C2 | x | x | x | -7.6 | x
Cc1ccc2oc(-c3ccc(Cl)c(NC(=O)c4ccc(OC(C)C)cc4)c3)nc2c1 | x | x | x | 95.0 | 5.1%
COC(=O)C(Cc1ccc(O)cc1)NS(=O)(=O)Cc1ccccc1 (centres undefined) | x | x | x | 12.0 | x
COc1ccccc1N1CCN(Cc2ccc(Br)s2)CC1 | -13.9% | -13.9% | -27.0% | -81.0* | -5.5%
CC(=O)n1cc([C@H]2C=C(C(N)=O)O[C@@H](OCc3ccc(CO)cc3)C2)c2ccccc21 | x | x | x | 9.7 | x
CCS(=O)(=O)N1CCN(C(C)CCc2ccccc2)CC1 (centres undefined) | 3.29µM* | -6.5% | -10.0% | 38.9 | 1.2%
CN(C(=O)Cc1c(C(=O)O)n(C)c2ccccc12)c1ccc(F)cc1 | u | 2.4% | 2.8% | -19.9 | 6.4%
Cc1ccc(CCNC(=O)c2cc3c(-c4ccccc4F)nn(C)c3s2)cc1 | x | x | x | -14.0 | -1.0%
CCOc1cc(CN2CCC(n3nccc3NC(=O)C3CC3)CC2)ccc1O | 2.8% | 14.5% | 0.2% | 0.0 | 39.8µM*
CCOC(=O)[C@]12CCC=C1N(Cc1ccccc1)C(=O)[C@H](CC(=O)NCc1cccc(C(F)(F)F)c1)C2 | x | x | x | -97.4* | x
Cc1ccc(S(=O)(=O)N2CCOC2C(Cl)(Cl)Cl)cc1 (centres undefined) | 13.8% | 8.28µM* | -5.3% | u | -6.4%
CCN(c1ccccc1)c1cc(NC)[n+](C)c(C)n1 | x | x | 5.4% | x | x
COCCn1c(N)c(C(=O)NCC2CCCO2)c2nc3ccccc3nc21 (centres undefined) | 47.5% | u | -28.1% | -11.1 | 11.6%
Cc1cc(C)c2[nH]c(=O)c(C(c3nnnn3CC3CCCO3)N3CCC(C)CC3)cc2c1 (centres undefined) | 0.0% | u | -16.9% | -5.9 | 14.1µM*
CCN(CC)S(=O)(=O)c1ccc2c(c1)c(=O)c(C(=O)N1CCN(c3ccc(F)cc3)CC1)cn2C | x | x | x | 3.4 | -32.6%
C#CCOCCOCCOCCNc1nc(N2CCN(C(=O)CCCCCCCCCCNC(=O)Cn3cc(CCCCCN)nn3)CC2)nc(N2CCN(C(=O)CCCCCCCCCCNC(=O)[C@H](CO)n3cc(CCCCCN)nn3)CC2)n1 | 2.94µM* | 1.04µM* | x | x | 39.8µM*
CCC(C)(C)NC(=O)C(c1ccccc1Cl)N(C(=O)CCC(=O)Nc1cc(C)on1)c1ccc(NC(C)=O)cc1 (centres undefined) | -0.8% | -52.1% | -1.6% | -24.5 | -0.7%
SMILES | Pf growth 96h | Pf growth 48h | Giardia FBPA inh | HCMV inh | Sm TGR inh
CCOC(=O)Cn1c(CCC(=O)O)ccc1-c1ccc(F)cc1 | u | -2.4% | 6.4% | u | -34.9%
O=C(CCN1C(=O)/C(=C/c2ccccc2Cl)SC1=S)NCCc1ccc(O)cc1 | 13.7% | -19.3% | -7.6% | -101.5* | -5.4%
O=S(=O)(Nc1nc2ccccc2nc1N1CCN(c2ccccc2)CC1)c1ccc(F)cc1 | -2.5% | 10.5% | 8.2% | 9.7 | -28.0%
O=C(CCc1nnc(COc2ccccc2)o1)NCc1ccc(Cl)s1 | 14.7µM* | 59.0% | 1.0% | -18.3 | 0.3%
COc1ccc(C2=Nc3ccccc3N(C(=O)c3ccc4ncccc4c3)C2C(=O)NC(C)(C)C)cc1 (centres undefined) | x | x | x | 199.0 | x
O=C(Nc1cccc(F)c1)C1CCCN(S(=O)(=O)c2cnc[nH]2)C1 (centres undefined) | 9.28µM* | 16.3% | x | -61.8* | 2.0%
Cc1ccc(N2C(=O)C3C(C2=O)C(C(=O)c2ccc(Cl)cc2)N2CCCC32)cc1 (centres undefined) | x | u | -4.8% | 40.9 | 28.2µM*
